Read-out in test [1]: Matrix Metallopeptidase 9 (MMP9), MMP9 (gene 4318)
Nature of the test: BSK_KF3CT_MMP9: BioMAP Diversity Plus: KF3CT Assay for Matrix Metallopeptidase 9 (MMP9) Biomarker Activity (AID 2283074).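 As to AC50: MMP9 protein level quantified by ELISA in the co-culture.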 As to conditions: primary human keratinocytes with fibroblasts; actives raise or lower the signal. Put shortly:
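Human keratinocyte and foreskin fibroblast co-culture exposed to chemicals for 24 h; MMP9 biomarker measured by ELISA, bidirectional fitting relative to DMSO; cytotoxicity tracked by SRB total protein staining in parallel cultures.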

Read-out in test [2]: urokinase plasminogen activator (uPA), PLAU (gene 5328)
Briefly: BSK_KF3CT_uPA: BioMAP Diversity Plus: KF3CT Assay for urokinase plasminogen activator (uPA) Biomarker Activity (AID 2283075). The note with it: primary human keratinocytes with fibroblasts; actives raise or lower the signal. Put shortly:
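Primary human keratinocyte/foreskin fibroblast co-culture exposed to chemical; uPA measured by ELISA at 24 h. Bidirectional fit versus DMSO, with parallel SRB total-protein staining for cytotoxicity.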

Read-out in test [3]: CD40, CD40 (gene 958)
Nature of the test: BSK_LPS_CD40: BioMAP Diversity Plus: LPS Assay for CD40 Biomarker Activity (AID 2283076). As to conditions: primary human HUVEC with PBMC; actives raise or lower the signal. Put shortly:
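Using a multiplexed primary human co-culture (umbilical vein endothelium plus PBMC), CD40 was read by ELISA 24 h after dosing, with cytotoxicity tracked by sulforhodamine B staining of parallel cultures and activity fitted bidirectionally versus DMSO.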

Read-out in test [4]: E-selectin (Homo sapiens) (UniProt P16581)
Nature of the test: BSK_LPS_Eselectin: BioMAP Diversity Plus: LPS Assay for Eselectin Biomarker Activity (AID 2283077). As to conditions: primary human HUVEC with PBMC; actives raise or lower the signal. Put shortly:
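Dose chemical onto LPS-driven HUVEC/PBMC co-culture; after 24 h, run ELISA for E-selectin; fit up- and down-going responses relative to DMSO control.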

Read-out in test [5]: Interleukin-8 (IL8), CXCL8 (gene 3576)
Nature of the test: BSK_LPS_IL8: BioMAP Diversity Plus: LPS Assay for Interleukin-8 (IL8) Biomarker Activity (AID 2283078). The note with it: primary human HUVEC with PBMC; actives raise or lower the signal. Put shortly:
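In this LPS system, chemical-treated human umbilical vein endothelium/PBMC co-cultures were harvested at 24 h for IL-8 ELISA.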

Test [6] in a line: BSK_LPS_SRB: Viability Assessment in the BioMAP Diversity Plus: LPS Assay (AID 2283079).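 Also: total protein by sulforhodamine B absorbance as a cytotoxicity measure; measured one day after compound addition; fitted in both directions against DMSO so loss or gain of signal counts.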 The note with it: primary human HUVEC with PBMC. Put shortly:
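Cytotoxicity endpoint in human endothelial–PBMC co-culture: 24 h exposure, then SRB (0.1%) staining, 560 nm read.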

Read-out in test [7]: Interleukin-1 alpha (IL1a), IL1A (gene 3552)
Nature of the test: BSK_LPS_IL1a: BioMAP Diversity Plus: LPS Assay for Interleukin-1 alpha (IL1a) Biomarker Activity (AID 2283080). The note with it: primary human HUVEC with PBMC; actives raise or lower the signal. The procedure, abridged:
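Primary human HUVEC and PBMC co-culture stimulated with LPS is dosed and harvested at 24 h. Both increases and decreases in ELISA-measured IL-1a are scored relative to DMSO.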

Read-out in test [8]: Monocyte Chemoattractant Protein-1 (MCP1), CCL2 (gene 6347)
Nature of the test: BSK_LPS_MCP1: BioMAP Diversity Plus: LPS Assay for Monocyte Chemoattractant Protein-1 (MCP1) Biomarker Activity (AID 2283081).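 As to AC50: secreted MCP-1 protein quantified by ELISA in culture supernatant.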 As to conditions: primary human HUVEC with PBMC; actives raise or lower the signal. The procedure, abridged: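 Values derive from bidirectional fitting against DMSO of ELISA-measured MCP-1 in a human primary endothelial and mononuclear cell co-culture, 24 h after chemical addition under LPS activation.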

Test [9] is described as follows: BSK_LPS_PGE2: BioMAP Diversity Plus: LPS Assay for Prostaglandin E2 (PGE2) Biomarker Activity (AID 2283082). As to conditions: primary human HUVEC with PBMC; actives raise or lower the signal. The procedure, abridged: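 HUVEC plus human PBMC co-culture stimulated with LPS; secreted PGE2 quantified by ELISA 24 h after chemical dosing. Activity fitted bidirectionally against DMSO baseline; parallel SRB staining (0.1% SRB after 10% TCA fixation, 560 nm) flags overt cytotoxicity.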

Read-out in test [10]: Macrophage colony-stimulating factor (MCSF), CSF1 (gene 1435)
Nature of the test: BSK_LPS_MCSF: BioMAP Diversity Plus: LPS Assay for Macrophage colony-stimulating factor (MCSF) Biomarker Activity (AID 2283083). As to conditions: primary human HUVEC with PBMC; actives raise or lower the signal. The procedure, abridged: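 Bidirectional fit versus DMSO of ELISA-measured M-CSF in co-cultured human umbilical vein endothelial cells and PBMC, sampled 24 h after dosing.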

Read-out in test [11]: Tissue Factor, F3 (gene 2152)
Briefly: BSK_LPS_TissueFactor: BioMAP Diversity Plus: LPS Assay for Tissue Factor Biomarker Activity (AID 2283084). The note with it: primary human HUVEC with PBMC; actives raise or lower the signal. The procedure, abridged: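 Read-out: CD142 ELISA, 24 h. System: LPS-driven human endothelial/PBMC co-culture. Analysis: up- or down-signal fitted against DMSO.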

Read-out in test [12]: Tumor necrosis factor (Homo sapiens) (UniProt P01375)
Briefly: BSK_LPS_TNFa: BioMAP Diversity Plus: LPS Assay for Tumour Necrosis Factor alpha (TNFa) Biomarker Activity (AID 2283085). As to conditions: primary human HUVEC with PBMC; actives raise or lower the signal. Put shortly: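 Human umbilical vein endothelial cells co-cultured with PBMC and stimulated with LPS. TNFa was measured by ELISA 24 h after chemical dosing, fitted bidirectionally relative to DMSO.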

Read-out in test [13]: Vascular cell adhesion molecule 1 (VCAM1), VCAM1 (gene 7412)
Nature of the test: BSK_LPS_VCAM1: BioMAP Diversity Plus: LPS Assay for Vascular cell adhesion molecule 1 (VCAM1) Biomarker Activity (AID 2283086). As to conditions: primary human HUVEC with PBMC; actives raise or lower the signal. Put shortly: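 Human umbilical vein endothelial cells co-cultured with PBMC and stimulated with LPS; VCAM-1 measured by ELISA 24 h after dosing. Bidirectional curve fitting against DMSO baseline; cytotoxicity tracked in parallel by SRB total-protein staining.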

Read-out in test [14]: CD38, CD38 (gene 952)
Nature of the test: BSK_SAg_CD38: BioMAP Diversity Plus: SAg Assay for CD38 Biomarker Activity (AID 2283087). The note with it: primary human HUVEC with PBMC; actives raise or lower the signal. Put shortly:
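Human HUVEC plus PBMC co-culture stimulated with superantigen; CD38 measured by ELISA 24 h after chemical dosing. Fluorescence read-out, bidirectional fit against DMSO; cytotoxicity tracked in parallel by SRB and Alamar Blue.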

Read-out in test [15]: CD40, CD40 (gene 958)
Briefly: BSK_SAg_CD40: BioMAP Diversity Plus: SAg Assay for CD40 Biomarker Activity (AID 2283088). The note with it: primary human HUVEC with PBMC; actives raise or lower the signal. The procedure, abridged: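 Endpoint derived by fitting increases or decreases versus DMSO controls. CD40 is detected by fluorescence ELISA in a human vascular co-culture of endothelium and PBMC at 24 h.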

Read-out in test [16]: CD69, CD69 (gene 969)
Briefly: BSK_SAg_CD69: BioMAP Diversity Plus: SAg Assay for CD69 Biomarker Activity (AID 2283089).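 As to AC50: cell surface CD69 protein quantified by ELISA with fluorescence detection.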 The note with it: primary human HUVEC with PBMC; actives raise or lower the signal. The procedure, abridged: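 Values derive from bidirectional fitting relative to DMSO vehicle. Cells: umbilical vein endothelium plus peripheral blood mononuclear cells, treated 24 h before fluorescent ELISA for CD69.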

Read-out in test [17]: Monocyte Chemoattractant Protein-1 (MCP1), CCL2 (gene 6347)
Briefly: BSK_SAg_MCP1: BioMAP Diversity Plus: SAg Assay for Monocyte Chemoattractant Protein-1 (MCP1) Biomarker Activity (AID 2283090). As to conditions: primary human HUVEC with PBMC; actives raise or lower the signal. Put shortly: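 MCP-1 levels in the endothelial–PBMC SAg co-culture were quantified by ELISA at 24 h post-dosing; both increases and decreases versus DMSO scored. Cytotoxicity monitored by SRB total protein in parallel cultures.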

Read-out in test [18]: E-selectin (Homo sapiens) (UniProt P16581)
Briefly: BSK_SAg_Eselectin: BioMAP Diversity Plus: SAg Assay for Eselectin Biomarker Activity (AID 2283091). As to conditions: primary human HUVEC with PBMC; actives raise or lower the signal. Put shortly: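 Endpoint values derive from bidirectional fitting relative to DMSO, using ELISA-measured E-selectin in a human vascular co-culture (umbilical vein endothelium plus PBMC) sampled 24 h after dosing.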

Read-out in test [19]: Monokine induced gamma interferon (MIG), CXCL9 (gene 4283)
Briefly: BSK_SAg_MIG: BioMAP Diversity Plus: SAg Assay for Monokine induced gamma interferon (MIG) Biomarker Activity (AID 2283092). As to conditions: primary human HUVEC with PBMC; actives raise or lower the signal. Put shortly:
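Values reflect bidirectional fitting of ELISA-measured MIG against DMSO vehicle, taken 24 h after dosing of a co-culture of human umbilical vein endothelial cells and peripheral blood mononuclear cells.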

The source of these data is PubChem BioAssay (EPA / NIEHS).

Activity calls are given as the source filed them. The calls were made as follows: active = hit-call score of the fitted dose curve at least 0.9, where 1 is the maximum; inactive = score below 0.9.

E-selectin (Homo sapiens), sequence (P16581 whole entry, looked up): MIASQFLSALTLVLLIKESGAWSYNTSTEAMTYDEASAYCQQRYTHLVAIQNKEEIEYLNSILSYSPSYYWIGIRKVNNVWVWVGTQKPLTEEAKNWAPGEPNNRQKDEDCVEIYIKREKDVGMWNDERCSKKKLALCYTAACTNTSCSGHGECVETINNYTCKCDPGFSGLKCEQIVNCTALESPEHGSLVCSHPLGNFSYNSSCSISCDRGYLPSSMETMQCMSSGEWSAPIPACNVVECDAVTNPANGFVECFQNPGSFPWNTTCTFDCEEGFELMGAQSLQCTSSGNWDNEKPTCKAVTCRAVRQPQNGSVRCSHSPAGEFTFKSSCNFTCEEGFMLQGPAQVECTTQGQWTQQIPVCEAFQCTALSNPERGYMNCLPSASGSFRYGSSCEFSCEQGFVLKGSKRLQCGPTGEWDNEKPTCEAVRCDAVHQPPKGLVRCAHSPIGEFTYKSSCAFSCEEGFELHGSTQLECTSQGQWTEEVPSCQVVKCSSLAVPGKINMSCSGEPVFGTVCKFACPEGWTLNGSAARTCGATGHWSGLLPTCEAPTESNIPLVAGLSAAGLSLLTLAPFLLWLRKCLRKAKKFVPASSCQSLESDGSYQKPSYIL
Tumor necrosis factor (Homo sapiens), sequence (P01375 whole entry, looked up): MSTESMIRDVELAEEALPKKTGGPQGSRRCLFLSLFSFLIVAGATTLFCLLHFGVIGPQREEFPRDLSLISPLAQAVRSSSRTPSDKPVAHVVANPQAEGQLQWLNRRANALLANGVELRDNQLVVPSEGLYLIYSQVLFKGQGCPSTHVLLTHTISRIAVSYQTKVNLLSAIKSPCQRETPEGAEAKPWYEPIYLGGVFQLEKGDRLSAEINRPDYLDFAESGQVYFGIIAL

For `Oc1ccccc1`, the result in test [1], in [2], in test [3], in [4], in test [5] and in test [6] was inactive. Also, the result in test [7], in test [8], in test [9], in test [10], in [11] and in test [12] was inactive. Also, the outcome in test [13], in test [14], in [15], in test [16], in [17] and in test [18] was inactive. In addition, the outcome in test [19] was inactive.

Usually AC50 stands for the concentration at which the activity in the assay is half-maximal. Turning to `COc1ccc2cc(S(=O)(=O)N[C@H](CC(=O)N[C@H](Cc3ccc(CN4[C@H](C)CCC[C@@H]4C)cc3)C(=O)N(C)C(C)C)c3ccc4c(c3)OCO4)ccc2c1`, the concentration at half-maximal activity (AC50) in test [1] was 32.8 µM (active); in [3], 11.6 µM (active); in test [4] it was 31.3 µM (active); in [5], 5.7 µM (active); in [6] it was 15.5 µM (active); in [7], 14.5 µM (active). For the same compound, the AC50 was 23.1 µM (active) in test [8]; 31.1 µM (active) in test [9]; 19.1 µM (active) in [10]; 33.9 µM (active) in test [11]; 33.6 µM (active) in test [12]; 11.3 µM (active) in [13]. In addition, the concentration at half-maximal activity (AC50) in test [14] was 26.2 µM (active); in [15], 24 µM (active); in test [16] it was 24.5 µM (active); in [17] it was 19.1 µM (active); in test [18], 31.7 µM (active). Also, the result in test [2] was inactive.

As for `Cc1cc(F)ccc1-c1cc(N2CC[C@@H](O)[C@H]2CO)ncc1N(C)C(=O)C(C)(C)c1cc(C(F)(F)F)cc(C(F)(F)F)c1`, the AC50 in test [1] was 12.3 µM (active); in test [2], 12.7 µM (active); in [3], 8.65 µM (active); in test [4] it was 11.3 µM (active); in test [5], 10.8 µM (active); in test [6], 11.3 µM (active). The AC50 is 9.95 µM (active) in test [7]; 10.8 µM (active) in test [8]; 10.8 µM (active) in test [10]; 12.9 µM (active) in test [11]; 10.7 µM (active) in test [12]; 11.2 µM (active) in test [13]. Besides, the AC50 is 10.2 µM (active) in test [14]; 9.9 µM (active) in test [15]; 10.5 µM (active) in [16]; 10.3 µM (active) in [17]; 10.2 µM (active) in test [18]. Besides, the result in test [9] was inactive.

As for `CCOC(=O)O[C@H](C)OC(=O)c1ccc2c(c1)cc(C(=O)NC1CCN(C(C)C)CC1)n2Cc1cc(-c2ccc(Cl)s2)on1`, the AC50 in [1] is 8.39 µM (active); in [2], 8.14 µM (active); in test [3], 6.74 µM (active); in [4], 10.4 µM (active); in test [5], 6.76 µM (active); in test [6], 5.61 µM (active). The concentration at half-maximal activity (AC50) was 6.55 µM (active) in test [7]; 8.72 µM (active) in [8]; 7.65 µM (active) in test [9]; 6.43 µM (active) in test [10]; 10.9 µM (active) in [11]; 10.1 µM (active) in [12]. For the same compound, the half-maximal activity concentration (AC50) was 6.25 µM (active) in [13]; 7.17 µM (active) in [14]; 6.99 µM (active) in [15]; 6.44 µM (active) in test [16]; 7.11 µM (active) in test [17]; 8.76 µM (active) in test [18].

Take `CCCCCCCC[Si](OCC)(OCC)OCC`: the AC50 was 27.6 µM (active) in [1]; 30.1 µM (active) in test [13]; 20 µM (active) in test [14]; 25.4 µM (active) in [16]; 20.7 µM (active) in test [18]. For the same compound, the outcome in test [2], in test [3], in [4], in [5], in test [6] and in [7] was inactive. The result in [8], in test [9], in [10], in test [11], in test [12] and in test [15] was inactive. The outcome in test [17] and in [19] was inactive.

For `Cc1ncc(CO)c(CO)c1O`, the result in test [1], in test [2], in test [3], in test [4], in [5] and in test [6] was inactive. Further, the outcome in test [7], in [8], in test [9], in [10], in test [11] and in test [12] was inactive. The outcome in [13], in test [14], in test [15], in [16], in test [17] and in test [18] was inactive.
